Screens as filed in PubChem.
Rows were chosen to be rich in hits. Some 2.5% of all compounds tested hit in one or more screens of this group.
Cruzain inh Det – cruzain (T. cruzi) inhibition with detergent; P25779; purified cruzain, Z-FR-AMC fluorescence, 0.01% Triton; Potency, µM, for the others: max response, negative = inhibition, most hits filed as inhibitors; hit rate 0.43% among 200,000; AID 1478;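 also: plate controls were neutral wells for no effect and buffer without enzyme for full effect; nearly all actives have a fitted effect of over 40% in size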
Target sequence (P25779 123-467 limits assumed): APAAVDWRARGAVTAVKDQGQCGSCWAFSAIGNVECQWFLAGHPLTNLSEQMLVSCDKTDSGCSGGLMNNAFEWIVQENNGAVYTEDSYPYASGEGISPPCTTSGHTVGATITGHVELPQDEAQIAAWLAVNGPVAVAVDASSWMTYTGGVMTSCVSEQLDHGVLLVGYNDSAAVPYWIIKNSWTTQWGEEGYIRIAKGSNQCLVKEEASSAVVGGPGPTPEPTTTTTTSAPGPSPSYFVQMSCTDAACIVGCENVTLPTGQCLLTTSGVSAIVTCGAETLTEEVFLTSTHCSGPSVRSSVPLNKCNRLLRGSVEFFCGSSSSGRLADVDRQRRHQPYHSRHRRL
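Steps: dispense cruzain (1.5 nM final) in acetate buffer pH 5.5 with DTT and 0.01% Triton X-100; pin-transfer compounds; incubate 15 min RT; add Z-FR-AMC (2 uM final); read fluorescence every 30 s, using the 60 s intensity change.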
Cruzain noTriton – cruzain (T. cruzi) inhibition without detergent. P25779. hit rate 2.3% among 200,000. purified cruzain, Z-FR-AMC fluorescence, no detergent. AID 1476. Potency, µM, without a hit: max response, negative = inhibition, most hits filed as inhibitors;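 also: plate controls were enzyme without inhibitor for no effect and buffer without enzyme for full effect; nearly all actives have a fitted effect of over 40% in size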
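Purified cruzain at 1.5 nM, pre-incubated 15 min with compound at room temperature in 100 mM sodium acetate pH 5.5, 5 mM DTT, 0.00005% Triton X-100. Reaction started with 2 uM Z-FR-AMC; AMC fluorescence increase over 60 s gives rate.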
* hit, by the source's call; ? = inconclusive. Calls follow the shape of the dose curve; as a rule, active = well fitted curve in the direction sought with a large enough effect; inconclusive = small, poorly fitted or top-dose-only effect, or another doubt; inactive = no such curve, though single readings can be large; an effect the other way counts as inactive or inconclusive. Potency is read from the fitted curve at half-maximal effect.

SMILES	Cruzain inh Det	Cruzain noTriton
CCCN(C(=O)c1sc2nc3n(c(=O)c2c1C)CCCC3)c1ccccc1C	-4%	0%
COc1ccc(CN2C(=O)N(c3ccc(F)cc3)C(=O)C2CC(=O)Nc2cc(OC)cc(OC)c2)cc1 (configuration not stated)	-4%	5%
Cc1cccc2sc(NC(=O)C3CCN(S(=O)(=O)c4cc([N+](=O)[O-])ccc4Cl)CC3)nc12	-4%	20µM*
COc1ccc(-c2ccc(=O)n(CC(=O)Nc3ccc(N(C)C)cc3)n2)cc1	-2%	-6%
CCOC(=O)c1ccccc1NC(=O)CSc1nccn1Cc1ccco1	-3%	-3%
Cc1ccc2nc(-c3ccc(N)cc3)sc2c1S(=O)(=O)O	35µM*	20µM*
O=C(NCc1ccc(F)cc1)c1cc2c(s1)-c1ccccc1SC2	-12%	?
COc1ccccc1[C@H]1C(c2ccc(F)cc2)=NN(c2ccccc2)[C@@H]1CO	-1%	32µM*
Cc1ccc2oc(-c3ccc(Cl)c(NC(=O)c4cc5ccccc5o4)c3)nc2c1	0%	7%
CCNc1ncc2nc(-c3ccc(Cl)cc3)c(=O)n(CCC#N)c2n1	2%	5%
O=C(CSc1nc2c(c(=O)[nH]1)CCCC2)Nc1ccccc1C(F)(F)F	-3%	-2%
COc1ccc(CNC(=O)COC(=O)c2cc(-c3ccc(Cl)s3)nc3ccccc23)cc1	4%	-18%
CCN(CC)S(=O)(=O)c1ccc(C(=O)NCCSc2c[nH]c3ccccc23)cc1	-4%	10%
CCOc1ccc2nc(SCC(=O)N3c4ccccc4Sc4ccccc43)c(C#N)cc2c1	-1%	4µM*
Cc1sc2nc(CN3CCCCC3)nc(Cl)c2c1C	-5%	1%
Nc1cc(-c2nc3ncccc3o2)ccc1Cl	-6%	-13%
COc1ccc(C2CC(c3cccs3)=NN2C(=O)CSc2nc3c(cnn3-c3ccccc3)c(=O)[nH]2)cc1 (configuration not stated)	-9%	32µM*
Cc1cc(C)cc(-n2c(SCC(=O)Nc3ccc4c(c3)OCO4)nc3c([nH]c4ccccc43)c2=O)c1	-2%	6.3µM*
CCN(c1ccccc1)c1nnc(NC(=O)Nc2ccc(C)cc2)s1	-3%	-11%
CCc1c(C)c2ccc(O)c(CN3CCN(c4ccccc4)CC3)c2oc1=O	-6%	-14%
O=C(Nc1nnc(-c2ccccc2SCc2ccccc2F)s1)Nc1ccccc1F	2%	3.2µM*
NC1=C(c2ccc(F)cc2)C(=O)CS1	?	16µM*
O=C1C2CCCN2c2ccc(S(=O)(=O)N3CCOCC3)cc2N1Cc1ccccc1F (configuration not stated)	-3%	7%
CCOc1ccccc1NC(=O)Cc1csc(COc2cccc(C)c2)n1	-9%	-1%
COc1cc(OC)c2c(-c3cccc(-c4ccc(OC(F)(F)F)cc4)c3)cc(=O)oc2c1	-2%	?
SMILES	Cruzain inh Det	Cruzain noTriton
Cc1cc(C)cc(NC(=O)/C(C#N)=C/c2cn(CC(=O)NCc3ccco3)c3ccccc23)c1	-2%	16µM*
COc1ccccc1NS(=O)(=O)c1cc(NC(=O)Nc2cccc(C)c2)ccc1N1CCCCC1	-2%	5µM*
CC(=O)c1cccc(NC(=O)c2ccc3c(c2)c(C)c(C)n3Cc2ccc(Cl)cc2)c1	3%	6.3µM*
CCOc1ccc(C2C(C#N)=C(N)SC(N)=C2C#N)cc1OCC	-11%	-1%
C[N+](C)(N)Cc1nc(-c2ccc(Cl)cc2)no1	0%	-4%
COC(=O)c1ccc(CSc2c(C(C)C)cnc3c2c(=O)n(C)c(=O)n3C)cc1	0%	-5%
CCOC(=O)N1CCc2c(sc(NCc3cccc(F)c3)c2C(=O)Nc2ccc(OC)cc2OC)C1	-7%	?
Cn1c(=O)c2c(-c3ccccc3)n3c(c2n(C)c1=O)C(c1ccc([N+](=O)[O-])cc1)Nc1ccccc1-3 (configuration not stated)	-4%	-5%
CCc1ccc(CNC(=O)CCCN2C(=O)CCn3nc(-c4cccn4C)cc32)cc1	-4%	?
COc1ccc(-c2csc(C3=C(O)CN(Cc4ccc(Cl)cc4)C3=N)n2)cc1OC	-6%	-10%
COc1ccc(NC(=O)N2CCN(S(=O)(=O)c3ccc4c(ccn4C)c3)CC2)cc1OC	-3%	?
COc1ccc(-c2cc(C(=O)Nc3c(Cl)cccc3Cl)no2)cc1OC	-10%	5%
Cc1ccccc1Nc1oc(-c2ccccc2)nc1-c1ccccc1	0%	-9%
c1ccc(-c2nccc(-c3ccc(-n4cnc5ccccc54)cc3)n2)cc1	-2%	16µM*
COc1ccc(S(=O)(=O)c2cnc(SCC(=O)Nc3cc(F)ccc3C)[nH]c2=O)cc1Cl	-23%	30%
CCCCN(c1ccccc1)c1ncnc2c1cnn2-c1ccc(Cl)cc1	1%	11%
N#CCc1c(C#N)c(N)nc(N2CCN(c3ccc(F)cc3)CC2)c1C#N	-6%	16µM*
COc1ccccc1-c1noc(-c2ccc(NCc3cccnc3)c([N+](=O)[O-])c2)n1	-1%	?
O=C(O)CC1S/C(=N/N=C/C=C/c2ccccc2)NC1=O (configuration not stated)	-17%	-3%
O=C(N/N=C/C=C/c1ccccc1)c1ccccc1Br	-3%	0%
COc1cccc(NC(=O)c2nn(-c3ccc(C)cc3)c(=O)n(C)c2=O)c1	-6%	20%
Cc1cc2c(cc1NS(=O)(=O)c1cccc(C#N)c1)n(C)c(=O)c(=O)n2C	-5%	2%
COc1ccccc1/C=C/c1nc(C#N)c(N2CCN(c3ccccc3)CC2)o1	4%	13%
CCc1nnc(NS(=O)(=O)c2ccc(NC(=S)NC(=O)c3ccccc3)cc2)s1	-12%	-2%
Cc1ccc(NC(=O)c2ccc(Cl)cc2Cl)c(C(=O)c2ccccc2)c1	-4%	-4%
SMILES	Cruzain inh Det	Cruzain noTriton
CCN1C(=O)/C(=C/C=C2/Sc3ccc4ccccc4c3N2CCO)SC1=S	-3%	-21%
CCOC(=O)c1c(NC(=O)C2C3C=CC(CC3)C2C(=O)O)sc(C)c1C (configuration not stated)	-6%	-5%
C#CCOc1c(Cl)cc(/C=N/NC(N)=S)cc1OCC	2µM*	0.63µM*
O=C(NCc1cccnc1)[C@@H]1[C@@H](C(=O)O)[C@H]2CC[C@@H]1O2	1%	-8%
CCCOc1ccc(-c2nc(C#N)c(N3CCc4ccccc4C3)o2)cc1	25µM*	-92%
O=S(=O)(c1ccc(F)cc1)c1nc(-c2ccco2)oc1Nc1ccc(F)cc1	-7%	?
Cc1ccc(SCC(=O)Nc2ccc(N3CCN(c4ccccc4)CC3)c(F)c2)cc1	4%	10µM*
O=C(Nc1nnc(CSCc2ccc(F)cc2)s1)c1ccc([N+](=O)[O-])cc1	-4%	25µM*
COc1ccc(-c2ccc(C#N)c(SCC(=O)Nc3sc4c(c3C#N)CCC4)n2)cc1	-11%	13µM*
Cc1ccc2nc(-c3ccc(NS(=O)(=O)c4ccccc4)cc3)sc2c1	-5%	-19%
O=c1c2ccccc2[nH]c(=S)n1Cc1cccs1	-3%	25µM*
CN(C)S(=O)(=O)c1nc(Cl)c2[nH]cnc2n1	0%	-6%
COc1ccc(OC)c(NC(=O)c2cc(-c3ccc(C)cc3O)n[nH]2)c1	-2%	-25%
O=C(NNC(=O)c1cc2cc3ccccc3nc2s1)c1cccc(Cl)c1	?	25µM*
Cc1cc(OCCCSc2nc(-c3ccc(C(C)(C)C)cc3)nc3cc(=O)[nH]n23)ccc1Cl	-7%	?
Cc1cc(C)cc(OCC(=O)Nc2ccc(N3CCCC3)cc2)c1	?	4µM*
COc1ccccc1-n1c(SCc2cc(=O)oc3cc(O)ccc23)nc2ccccc2c1=O	-12%	25µM*
